According to PubChem BioAssay (NCATS):
Values joined by “and” are separate entries in the source; they are usually repeats but may differ in a detail not shown here. Identical values can stand only once. Inconclusive results are not listed. Active and inactive are the calls of the source. Calls follow the shape of the dose curve; as a rule, active = well fitted curve in the direction sought with a large enough effect; inconclusive = small, poorly fitted or top-dose-only effect, or another doubt; inactive = no such curve, though single readings can be large; an effect the other way counts as inactive or inconclusive.

How the values were obtained:
[1] = Quantitative highthroughput screen to assess conditional lethalithy of NOMO1 cells grown in RPMI1640 with untreated serum (RPMI+s) (AID 1963876); conditions: NOMO1 AML cells in RPMI+serum, CellTiter-Glo viability, 48 h; series mostly up to 45.8 µM; also: nearly all actives have a fitted effect of over 35% in size;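 as to viability: 100% = DMSO wells and 0% = empty wells without cells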
Method in brief: (§1)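 Each medium arm—HPLM with 10% dialyzed FBS, or RPMI1640 with 5 mM glucose and 10% untreated or dialyzed FBS—was screened against an 11-point, 3-fold compound titration for 48 h at 37 °C, with CellTiter-Glo luminescence as endpoint.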

[2] = Quantitative highthroughput screen to assess conditional lethalithy of NOMO1 cells grown in RPMI1640 with dialyzed fetal bovine serum (RPMI+ds) (AID 1963877); conditions: NOMO1 in RPMI+dialyzed FBS viability, ATP luminescence, 48 h; series mostly up to 45.8 µM; also: nearly all actives have a fitted effect of over 30% in size;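 as to viability: 100% = DMSO control wells and 0% = empty wells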
Method in brief: as §1

[3] = Quantitative highthroughput screen to assess conditional lethalithy of P12 Ichikawa cells grown in Human Plasma-Like Medium with dialyzed fetal bovine serum (HPLM+ds) (AID 1963879); conditions: ATP luminescence, 48 h; Potency: viability; series mostly up to 45.8 µM; also: nearly all actives have a fitted effect of over 35% in size
Method in brief: as §1

[4] = Quantitative highthroughput screen to assess conditional lethalithy of P12 Ichikawa cells grown in RPMI1640 with untreated serum (RPMI+s) (AID 1963881); conditions: ATP luminescence, 48 h; Potency: viability; series mostly up to 45.8 µM; also: nearly all actives have a fitted effect of over 35% in size;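 as to viability: 100% = DMSO wells and 0% = empty wells without cells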
Method in brief: as §1

[5] = Quantitative highthroughput screen to assess conditional lethalithy of SEM cells grown in RPMI1640 with unreated serum (RPMI+s) (AID 1963883); conditions: SEM B-ALL cells, CellTiter-Glo viability, 48 h; series mostly up to 45.8 µM; also: nearly all actives have a fitted effect of over 35% in size;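 as to viability: 100% = DMSO wells and 0% = empty wells without cells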
Method in brief: as §1

[6] = Cellular viability qHTS for adrenocortical cancer (ACC) cell line SW-13 (AID 1963989); conditions: SW-13 ACC cells viability, CellTiter-Glo, 48 h; activity (max response): hits give low values; also: nearly all actives have a fitted effect of over 65% in size;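 as to activity (max response): cells grown in serum-free medium with ITS supplement; % is scaled to controls: 0 for no effect and ±100 for the full control effect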
Method in brief: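 IC50 and maximal-response values come from four-parameter logistic fits of titration data. SW-13 cells in serum-free medium received compounds (up to 46 uM final) for 48 h before CellTiter-Glo luminescence.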

[7] = Cellular viability qHTS for adrenocortical cancer (ACC) cell line NCI-H295R (AID 1963990); conditions: CellTiter-Glo ATP luminescence, 48 h; series mostly up to 46.1 µM; also: nearly all actives have a fitted effect of over 60% in size
Method in brief: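 Adrenocortical carcinoma cells, suspended at 300 000 cells/mL in serum-free DMEM plus ITS, rested overnight before pin transfer of compound. After two days' incubation, ATP-dependent luminescence was recorded and curve-fitted.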

[8] = Quantitative highthroughput screen to assess conditional lethalithy of SEM cells grown in Human Plasma-Like Medium with dialyzed fetal bovine serum (HPLM+ds) (AID 1963882); conditions: SEM B-ALL cells in HPLM+ds, CellTiter-Glo viability, 48 h; series mostly up to 45.8 µM; also: nearly all actives have a fitted effect of over 35% in size
Method in brief: as §1

[9] = Quantitative highthroughput screen to assess conditional lethalithy of SEM cells grown in RPMI1640 with dialyzed fetal bovine serum (RPMI+ds) (AID 1963884); conditions: SEM B-ALL cells, RPMI+dialyzed FBS, CellTiter-Glo viability, 48 h; series mostly up to 45.8 µM; also: nearly all actives have a fitted effect of over 35% in size;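 as to viability: 100% = DMSO control wells and 0% = empty wells without cells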
Method in brief: as §1

[10] = Quantitative highthroughput screen to assess conditional lethalithy of P12 Ichikawa cells grown in RPMI1640 with dialyzed fetal bovine serum (RPMI+ds) (AID 1963880); conditions: ATP luminescence, 48 h; Potency: P12-Ichikawa viability; series mostly up to 45.8 µM; also: nearly all actives have a fitted effect of over 35% in size;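 as to viability: 100% = DMSO wells and 0% = empty wells on each plate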
Method in brief: as §1

[11] = Quantitative highthroughput screen to assess conditional lethalithy of NOMO1 cells grown in Human Plasma-Like Medium with dialyzed fetal bovine serum (HPLM+ds) (AID 1963878); conditions: NOMO1 AML cells in HPLM+ds, CellTiter-Glo viability, 48 h; series mostly up to 45.8 µM; also: nearly all actives have a fitted effect of over 35% in size;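 as to viability: 100% = DMSO wells and 0% = empty wells on each plate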
Method in brief: as §1
Potency is read from the fitted curve at half-maximal effect.

CC(C)(C(=O)NCC(F)(F)C(F)(F)F)C(=O)N[C@@H]1C(=O)Nc2ccccc2-c2ccccc21
inactive: activity (max response) [6] -5.79% | Potency [7]
active: Potency [1] 935 nM | Potency [2] 1870 nM | Potency [3] 2640 nM | Potency [4] 2960 nM | Potency [5] 16600 nM

O=C(c1ccc(C=Cc2n[nH]c3ccccc23)cc1)N1CCNCC1
active: Potency [1] 469 nM | Potency [2] 935 nM | Potency [3] 935 nM | Potency [4] 935 nM | Potency [5] 166 nM

O=C1NC(=O)C(=Cc2ccc(-c3ccc(F)cc3O)o2)S1
active: Potency [2] 10500 nM | Potency [4] 6620 nM
inactive: Potency [1] | Potency [3] | Potency [8] | Potency [5]

O=C(O)c1ccc(O)c2ncc(N3CCOCC3)cc12
inactive: Potency [1] | Potency [2] | activity (max response) [6] -5.09% | Potency [7]
active: Potency [9] 18700 nM

COC1=C2C[C@@H](C)C[C@H](OC)[C@@H](O)[C@@H](C)C=C(C)[C@H](OC(N)=O)[C@@H](OC)C=CC=C(C)C(=O)NC(=CC1=O)C2=O
active: Potency [1] 23500 nM | Potency [2] 20900 nM | Potency [8] 8330 nM | Potency [5] 8330 nM | Potency [9] 7430 nM

O=C(O)C1=CO[C@@H](O[C@@H]2O[C@H](CO)[C@H](O)[C@H](O)[C@H]2O)[C@@H]2C(CO)=CC[C@H]12
inactive: Potency [1] | Potency [2] | Potency [10] | Potency [4] | Potency [8] | Potency [5] | Potency [9]

C[C@H]1[C@H](O)O[C@@H]2O[C@@]3(C)CC[C@@H]4[C@H](C)CC[C@@H]1[C@@]24OO3
active: Potency [1] 1870 nM | Potency [2] 2090 nM | Potency [4] 2960 nM | Potency [8] 4180 nM | Potency [5] 4690 nM | Potency [9] 3320 nM

CCC(=O)O[C@]1(C(=O)CO)CC[C@H]2[C@@H]3CCC4=CC(=O)CC[C@]4(C)[C@@H]3CC[C@@]21C
inactive: Potency [1]
active: Potency [2] 10500 nM | Potency [5] 743 nM | Potency [9] 1180 nM

CCN(CC)CCNC(=O)c1c(C)[nH]c(C=C2C(=O)Nc3ccc(F)cc32)c1C
active: Potency [1] 303 nM | Potency [11] 171 nM | Potency [3] 270 nM | Potency [10] 340 nM | Potency [4] 481 nM

CC[C@]1(O)C[C@H]2CN(CCC3=c4ccccc4=N[C]3[C@@](C(=O)OC)(c3cc4c(cc3OC)N(C)[C@H]3[C@@](O)(C(N)=O)[C@H](O)[C@]5(CC)C=CCN6CC[C@]43[C@@H]65)C2)C1
active: Potency [1] 93.5 nM | Potency [11] 14.8 nM | Potency [3] 83.3 nM | Potency [10] 132 nM | Potency [4] 66.2 nM | Potency [8] 118 nM | Potency [5] 59 nM

COCCCOc1ccnc(CS(=O)c2nc3ccccc3[nH]2)c1C (stereo unspecified)
inactive: Potency [1] | Potency [2] | Potency [3] | Potency [4] | Potency [8] | Potency [5] | Potency [9] | activity (max response) [6] 10.6% and -5.29% | Potency [7]

COc1ccc(-c2c(-c3ccc(O)cc3O)n[nH]c2C)cc1
inactive: Potency [1] | Potency [2] | Potency [10] | activity (max response) [6] -14.3% | Potency [7]

CON=C(C(=O)N[C@@H]1C(=O)N2C(C(=O)O)=C(Cn3ccc(=N)n3CCO)CS[C@H]12)c1csc(N)n1
inactive: Potency [1] | Potency [3] | Potency [10] | Potency [4] | Potency [8] | Potency [5]

c1ccc(-c2nn3c(c2-c2ccnc4cc(OCCN5CCOCC5)ccc24)CCC3)nc1
active: Potency [11] 18700 nM
inactive: Potency [1] | Potency [3] | Potency [10] | Potency [4] | Potency [5] | Potency [7]

CS(=O)(=O)c1ccc(C(=O)Nc2ccc(Cl)c(-c3ccccn3)c2)c(Cl)c1
inactive: Potency [1] | Potency [11] | Potency [3] | Potency [10] | Potency [4] | Potency [8] | Potency [9] | activity (max response) [6] -0.792% | Potency [7]

CC(=O)O[C@]1(C(C)=O)CC[C@H]2[C@@H]3C=C(Cl)C4=CC(=O)[C@@H]5C[C@H]5[C@]4(C)[C@@H]3CC[C@@]21C
active: Potency [1] 590 nM | Potency [3] 2960 nM | Potency [10] 2350 nM | Potency [4] 2960 nM
inactive: Potency [8] | Potency [5] | Potency [9]

CC(N[C@H]1CCCC[C@H]1NC(=O)c1ccc(Cl)cc1)c1cccc2ccccc12 (stereo partly specified)
inactive: Potency [8] | Potency [5] | Potency [9]
active: Potency [1] 8330 nM | Potency [11] 5260 nM | Potency [6] 25100 nM | Potency [7] 7080 nM

C=C1C(=CC=C2CCC[C@]3(C)[C@@H]([C@H](C)CCCC(C)(C)O)CC[C@@H]23)C[C@@H](O)C[C@@H]1O
inactive: Potency [1] | Potency [11] | Potency [3] | Potency [8]
